For 37 compounds, Inhibition results are on record in ChEMBL document CHEMBL4513141, “CO-ADD screening of NIH (USA) - Clinical Collection” (2021).

The structures appear in SMILES notation. Results with a measured potency or affinity are listed apart.

This test relates to Staphylococcus aureus. To be noted: Concentration 20 uM; ASSAY_TEST Inhibition of Bacterial Growth; detection method Absorption (OD600); MEDIA CAMHB; plate type 384well; NBS; CORNING #3640; time 18 hr.
One may read the Inhibition as the drop in the measured response relative to a control, in per cent. Regarding `C[C@@H]1C[C@H]2[C@@H]3CCC4=CC(=O)C=C[C@]4(C)[C@@]3(F)[C@@H](O)C[C@]2(C)[C@H]1C(=O)CO` [DESOXIMETASONE], the Inhibition is given as 0.95%. In the case of `CC(C)[C@H](N)C(=O)OCCOCn1cnc2c(=O)nc(N)[nH]c21.Cl` [VALACYCLOVIR HYDROCHLORIDE], the Inhibition is given as 12.39%. For `CC12CC3CC(C)(C1)CC(N)(C3)C2.Cl` [MEMANTINE HYDROCHLORIDE] the value was 17.71%.

For `C/C=C1/[C@H]2C=C(C)C[C@]1(N)c1ccc(O)nc1C2`, the Inhibition came out at 13.84%. As for `CC(O)CO.N[C@@H](C(=O)N[C@@H]1C(=O)N2C(C(=O)O)=C(CSc3c[nH]nn3)CS[C@H]12)c1ccc(O)cc1`, the figure is 31.82%; as for `CC1=Nc2ccc(Cl)cc2S(=O)(=O)N1` [DIAZOXIDE], 9.13%; as for `Cl.O=C(NCC1CCCCN1)c1cc(OCC(F)(F)F)ccc1OCC(F)(F)F` (configuration not stated), 10.41%. For `CCCCC[C@H](O)/C=C/[C@H]1[C@H](O)CC(=O)[C@@H]1CCCCCCC(=O)O` [ALPROSTADIL] the value was 3.1%.

As for `O=C1N=C([O-])NC1(c1ccccc1)c1ccccc1.[Na+]` [PHENYTOIN SODIUM], the Inhibition was 10.31%.

With `CCC(C)(C)/N=C(\NC#N)Nc1cccnc1`, the Inhibition stood at 1.37%. On to `CN(C)CCN(Cc1ccccc1)c1ccccn1.Cl` [TRIPELENNAMINE HYDROCHLORIDE], for which the Inhibition is on record as -12.77%. For `CN1CCCC(n2nc(Cc3ccc(Cl)cc3)c3ccccc3c2=O)CC1.Cl` (configuration not stated) [AZELASTINE HYDROCHLORIDE] the value was -20.95%; for `CCN(CC)CCNC(=O)c1ccc(N)cc1.Cl` [PROCAINAMIDE HYDROCHLORIDE], -10.39%. Take `Cc1cccc(C)c1OCC(C)N.Cl` (configuration not stated) [MEXILETINE HYDROCHLORIDE]: the Inhibition came out at 13.57%. For `CS(=O)(=O)OCCCCOS(C)(=O)=O` [BUSULFAN], the Inhibition stood at 14.7%. For `CCCCC(=O)O[C@H]1CC[C@H]2[C@@H]3CCc4cc(O)ccc4[C@H]3CC[C@]12C` [ESTRADIOL VALERATE] the value was 3.82%. As to `COc1c2occc2cc2ccc(=O)oc12` [METHOXSALEN], the Inhibition is reported as 13.34%. As to `O=C1c2c(O)cc(O)cc2O[C@H](c2ccc(O)c(O)c2)[C@@H]1O`, the Inhibition was found to be 15.43%. As for `CC1=C(/C=C/C(C)=C/C=C/C(C)=C\C(=O)O)C(C)(C)CCC1` [ISOTRETINOIN], the figure is 5.02%; as for `Cl.NC12CC3CC(CC(C3)C1)C2` [AMANTADINE HYDROCHLORIDE], 17.85%. For `NS(=O)(=O)Cc1noc2ccccc12` [ZONISAMIDE], the Inhibition turned out to be 1.04%. For `Br.CN(C)CCCC1(c2ccc(F)cc2)OCc2cc(C#N)ccc21` (configuration not stated) [CITALOPRAM HYDROBROMIDE], the Inhibition was 3.11%.

In the case of `C[C@@H]1C[C@H]2[C@@H]3C[C@H](F)C4=CC(=O)C(Cl)=C[C@]4(C)[C@@]3(F)[C@@H](O)C[C@]2(C)[C@@]1(O)C(=O)CO` [HALOMETASONE], the Inhibition was found to be 3%. For `CN[C@@H]1[C@H](O)[C@H](NC)[C@H]2O[C@@]3(O)C(=O)C[C@@H](C)O[C@H]3O[C@@H]2[C@H]1O.Cl.Cl.Cl.O.O.O` the value was 11.03%; for `CC#C[C@]1(O)CC[C@H]2[C@@H]3CCC4=CC(=O)CCC4=C3[C@@H](c3ccc(N(C)C)cc3)C[C@@]21C` [MIFEPRISTONE], 11.2%; for `N#Cc1ccc(C(c2ccc(C#N)cc2)n2cncn2)cc1` [LETROZOLE], 12.65%. With `NNC(=O)c1ccncc1` [ISONIAZID], the Inhibition is reported as 8.75%.

For the compound `O=c1c(O[C@@H]2O[C@H](CO)[C@@H](O)[C@H](O)[C@H]2O)c(-c2ccc(O)c(O)c2)oc2cc(O)cc(O)c12` [ISOQUERCETIN], the Inhibition is 18.79%.

As for `CC(=O)O.CNC(=N)NCCC[C@H](N)C(=O)O` [TILARGININE ACETATE], the Inhibition is on record as -13.73%.

Turning to `Br.Br.O=C1CC2(CCCC2)CC(=O)N1CCNCC1COc2ccccc2O1` (configuration not stated), the Inhibition is 17.36%. For `Cl.NC[C@H]1CC[C@H](C(=O)Oc2ccc(CCC(=O)O)cc2)CC1` [CETRAXATE HYDROCHLORIDE] the value was 14.3%. As for `CCCCc1nc(Cl)c(CO)n1Cc1ccc(-c2ccccc2-c2nnn[n-]2)cc1.[K+]` [LOSARTAN POTASSIUM], the figure is -19.73%; as for `CN1CCN(CCCN2c3ccccc3Sc3ccc(Cl)cc32)CC1.O=C(O)/C=C\C(=O)O.O=C(O)/C=C\C(=O)O` [PROCHLORPERAZINE MALEATE], 13.38%. For `O=C(O)COCCN1CCN([C@H](c2ccccc2)c2ccc(Cl)cc2)CC1` [LEVOCETIRIZINE] the value was 11.65%; for `Nc1ccc(S(=O)(=O)c2ccc(N)cc2)cc1` [DAPSONE], -0.58%; for `C[C@@H](O)[C@H]1C(=O)N2C(C(=O)O)=C(S[C@@H]3CN[C@H](C(=O)N(C)C)C3)[C@H](C)[C@H]12` [MEROPENEM], -14.17%. As to `OCCN(CCO)c1nc(N2CCCCC2)c2nc(N(CCO)CCO)nc(N3CCCCC3)c2n1` [DIPYRIDAMOLE], the Inhibition is reported as -23.93%.
